This is an account of results in the supplement of paper PMC11732987, “Enantioselective OTUD7B fragment discovery through chemoproteomics screening and high-throughput optimisation” (Communications Chemistry, 2025).

Values without a mark were called inactive.

Assay in all cases: log2 ratio of Biotin-Ahx-Ub-VS probe labelling (fragment/DMSO); higher = less target engagement (more negative = stronger competition), active = hit call of the paper (q ≤ 0.05, log2 ratio ≤ -1)
Details in all cases: compound concentration: 200 uM; treatment time: 3 h

Experiment [1] deals with T1, USP19 (UniProt O94966).
T1 sequence (whole entry): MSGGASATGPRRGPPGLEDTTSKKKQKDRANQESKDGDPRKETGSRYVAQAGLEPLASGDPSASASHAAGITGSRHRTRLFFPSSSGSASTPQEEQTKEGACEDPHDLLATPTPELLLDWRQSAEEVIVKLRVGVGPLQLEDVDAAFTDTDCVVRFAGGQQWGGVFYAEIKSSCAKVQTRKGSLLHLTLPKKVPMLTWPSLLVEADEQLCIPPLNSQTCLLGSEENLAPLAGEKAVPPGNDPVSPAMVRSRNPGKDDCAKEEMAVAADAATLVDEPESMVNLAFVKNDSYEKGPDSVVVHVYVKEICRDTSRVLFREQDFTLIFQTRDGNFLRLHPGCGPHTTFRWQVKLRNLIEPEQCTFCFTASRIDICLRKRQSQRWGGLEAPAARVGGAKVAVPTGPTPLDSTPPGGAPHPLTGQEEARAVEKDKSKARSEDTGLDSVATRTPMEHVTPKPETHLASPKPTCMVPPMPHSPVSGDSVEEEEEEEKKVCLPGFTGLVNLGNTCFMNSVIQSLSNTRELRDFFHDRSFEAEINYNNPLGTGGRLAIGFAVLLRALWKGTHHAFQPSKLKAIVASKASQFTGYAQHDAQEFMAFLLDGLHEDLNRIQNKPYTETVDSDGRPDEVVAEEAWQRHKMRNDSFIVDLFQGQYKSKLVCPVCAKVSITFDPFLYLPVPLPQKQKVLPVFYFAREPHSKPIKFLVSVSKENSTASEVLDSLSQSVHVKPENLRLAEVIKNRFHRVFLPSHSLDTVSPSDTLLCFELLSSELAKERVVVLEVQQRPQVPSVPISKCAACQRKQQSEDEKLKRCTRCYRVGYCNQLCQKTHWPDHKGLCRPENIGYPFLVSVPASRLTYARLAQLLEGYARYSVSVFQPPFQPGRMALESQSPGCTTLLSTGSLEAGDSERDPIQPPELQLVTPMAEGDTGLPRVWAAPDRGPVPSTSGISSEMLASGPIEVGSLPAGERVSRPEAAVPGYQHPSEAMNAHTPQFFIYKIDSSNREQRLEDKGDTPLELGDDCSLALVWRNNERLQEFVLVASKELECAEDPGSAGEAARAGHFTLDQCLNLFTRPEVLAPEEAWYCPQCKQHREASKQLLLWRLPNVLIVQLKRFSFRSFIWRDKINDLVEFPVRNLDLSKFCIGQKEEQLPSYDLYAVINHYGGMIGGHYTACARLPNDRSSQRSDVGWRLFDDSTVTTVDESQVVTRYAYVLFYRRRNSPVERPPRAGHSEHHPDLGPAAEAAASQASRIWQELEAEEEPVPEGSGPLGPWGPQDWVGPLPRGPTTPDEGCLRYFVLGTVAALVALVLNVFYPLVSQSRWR
Put shortly:
(§1)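 The table lists average log2 ratios of fragment over vehicle, from an unpaired t-test on global-median-normalised Spectronaut label-free quantities. Proteins with ≥2 unique peptides were used. Samples were HEK293T lysate (495 µg) treated in triplicate with fragment at 200 µM or vehicle for 3 h, then with Biotin-Ahx-Ub-VS (0.5 µM final) for 1 h, with labelled DUBs NeutrAvidin-enriched and run by diaPASEF LC-MS/MS.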

Experiment [2] has as its target T2, USP22 (UniProt Q9UPT9).
T2 sequence (whole entry): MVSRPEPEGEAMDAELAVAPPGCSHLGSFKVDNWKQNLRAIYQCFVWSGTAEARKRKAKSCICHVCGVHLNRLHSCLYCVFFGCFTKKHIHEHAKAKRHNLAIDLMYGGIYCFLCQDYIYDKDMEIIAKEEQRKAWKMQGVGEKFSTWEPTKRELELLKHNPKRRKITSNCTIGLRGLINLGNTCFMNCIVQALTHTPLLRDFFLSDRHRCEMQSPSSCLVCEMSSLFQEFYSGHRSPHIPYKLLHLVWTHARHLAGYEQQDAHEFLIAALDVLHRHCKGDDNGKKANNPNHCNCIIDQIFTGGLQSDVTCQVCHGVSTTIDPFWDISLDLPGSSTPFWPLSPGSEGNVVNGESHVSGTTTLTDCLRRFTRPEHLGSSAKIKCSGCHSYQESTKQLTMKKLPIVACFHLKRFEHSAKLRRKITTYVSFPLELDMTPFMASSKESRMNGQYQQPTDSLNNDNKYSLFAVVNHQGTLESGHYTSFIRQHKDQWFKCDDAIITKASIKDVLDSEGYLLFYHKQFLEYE
Put shortly: as §1

Experiment [3] concerns the target USP24 (UniProt Q9UPU5). Put shortly:
as §1

The target in experiment [4] is T3, USP25 (UniProt Q9UHP3).
T3 sequence (whole entry): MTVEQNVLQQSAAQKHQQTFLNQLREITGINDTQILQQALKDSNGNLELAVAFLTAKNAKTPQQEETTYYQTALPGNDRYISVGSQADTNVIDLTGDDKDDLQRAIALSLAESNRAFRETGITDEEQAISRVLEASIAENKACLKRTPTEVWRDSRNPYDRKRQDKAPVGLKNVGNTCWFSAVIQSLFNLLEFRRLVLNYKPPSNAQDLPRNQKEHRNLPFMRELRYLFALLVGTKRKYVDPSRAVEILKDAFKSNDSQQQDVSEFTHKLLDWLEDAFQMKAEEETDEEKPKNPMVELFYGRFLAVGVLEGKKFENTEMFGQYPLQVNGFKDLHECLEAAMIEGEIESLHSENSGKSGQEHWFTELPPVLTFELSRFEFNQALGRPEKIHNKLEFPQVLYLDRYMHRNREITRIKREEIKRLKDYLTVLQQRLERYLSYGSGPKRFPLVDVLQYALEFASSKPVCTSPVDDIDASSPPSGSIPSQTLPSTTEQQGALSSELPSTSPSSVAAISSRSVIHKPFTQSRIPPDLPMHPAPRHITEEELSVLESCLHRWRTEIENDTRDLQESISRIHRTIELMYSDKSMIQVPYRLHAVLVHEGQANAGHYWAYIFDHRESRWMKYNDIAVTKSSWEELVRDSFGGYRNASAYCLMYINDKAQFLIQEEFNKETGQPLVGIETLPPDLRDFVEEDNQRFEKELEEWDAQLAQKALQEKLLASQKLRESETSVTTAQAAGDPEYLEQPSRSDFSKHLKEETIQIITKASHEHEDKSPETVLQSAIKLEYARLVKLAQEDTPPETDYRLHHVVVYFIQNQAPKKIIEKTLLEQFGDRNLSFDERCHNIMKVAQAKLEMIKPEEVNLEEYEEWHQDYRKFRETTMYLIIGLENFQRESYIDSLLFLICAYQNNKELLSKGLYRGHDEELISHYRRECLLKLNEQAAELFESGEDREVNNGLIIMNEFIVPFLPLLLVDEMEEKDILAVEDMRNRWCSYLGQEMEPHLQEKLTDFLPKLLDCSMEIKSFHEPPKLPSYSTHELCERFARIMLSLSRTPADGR
Put shortly: as §1

The target in experiment [5] is T4, USP28 (UniProt Q96RU2).
T4 sequence (whole entry): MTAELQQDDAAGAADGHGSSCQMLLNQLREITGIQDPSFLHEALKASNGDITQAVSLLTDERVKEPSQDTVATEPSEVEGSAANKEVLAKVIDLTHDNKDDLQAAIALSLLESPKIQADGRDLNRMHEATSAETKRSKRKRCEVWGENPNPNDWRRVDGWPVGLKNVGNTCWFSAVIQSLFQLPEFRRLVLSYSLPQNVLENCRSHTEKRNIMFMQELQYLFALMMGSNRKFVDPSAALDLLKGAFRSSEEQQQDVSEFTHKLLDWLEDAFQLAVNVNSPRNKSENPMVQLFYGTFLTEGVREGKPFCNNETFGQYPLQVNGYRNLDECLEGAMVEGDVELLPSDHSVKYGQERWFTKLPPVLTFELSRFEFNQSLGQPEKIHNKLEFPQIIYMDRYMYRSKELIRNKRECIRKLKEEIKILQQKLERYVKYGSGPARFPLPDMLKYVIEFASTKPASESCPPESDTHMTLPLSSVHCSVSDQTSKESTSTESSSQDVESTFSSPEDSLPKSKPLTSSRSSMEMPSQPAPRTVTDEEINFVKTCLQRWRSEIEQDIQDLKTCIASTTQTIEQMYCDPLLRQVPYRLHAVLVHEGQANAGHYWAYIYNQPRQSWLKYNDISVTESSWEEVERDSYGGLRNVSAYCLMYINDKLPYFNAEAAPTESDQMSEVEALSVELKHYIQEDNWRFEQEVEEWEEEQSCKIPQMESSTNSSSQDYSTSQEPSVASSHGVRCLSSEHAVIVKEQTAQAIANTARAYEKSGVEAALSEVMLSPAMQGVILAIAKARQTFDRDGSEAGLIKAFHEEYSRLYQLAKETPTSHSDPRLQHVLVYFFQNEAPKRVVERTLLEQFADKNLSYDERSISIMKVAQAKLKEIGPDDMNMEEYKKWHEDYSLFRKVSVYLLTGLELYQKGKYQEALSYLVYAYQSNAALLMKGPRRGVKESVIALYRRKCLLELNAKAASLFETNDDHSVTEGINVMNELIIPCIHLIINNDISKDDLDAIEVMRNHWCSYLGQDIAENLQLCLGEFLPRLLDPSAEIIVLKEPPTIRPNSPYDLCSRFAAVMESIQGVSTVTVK
Put shortly:
as §1

Sequence of USP24 (Q9UPU5 whole entry): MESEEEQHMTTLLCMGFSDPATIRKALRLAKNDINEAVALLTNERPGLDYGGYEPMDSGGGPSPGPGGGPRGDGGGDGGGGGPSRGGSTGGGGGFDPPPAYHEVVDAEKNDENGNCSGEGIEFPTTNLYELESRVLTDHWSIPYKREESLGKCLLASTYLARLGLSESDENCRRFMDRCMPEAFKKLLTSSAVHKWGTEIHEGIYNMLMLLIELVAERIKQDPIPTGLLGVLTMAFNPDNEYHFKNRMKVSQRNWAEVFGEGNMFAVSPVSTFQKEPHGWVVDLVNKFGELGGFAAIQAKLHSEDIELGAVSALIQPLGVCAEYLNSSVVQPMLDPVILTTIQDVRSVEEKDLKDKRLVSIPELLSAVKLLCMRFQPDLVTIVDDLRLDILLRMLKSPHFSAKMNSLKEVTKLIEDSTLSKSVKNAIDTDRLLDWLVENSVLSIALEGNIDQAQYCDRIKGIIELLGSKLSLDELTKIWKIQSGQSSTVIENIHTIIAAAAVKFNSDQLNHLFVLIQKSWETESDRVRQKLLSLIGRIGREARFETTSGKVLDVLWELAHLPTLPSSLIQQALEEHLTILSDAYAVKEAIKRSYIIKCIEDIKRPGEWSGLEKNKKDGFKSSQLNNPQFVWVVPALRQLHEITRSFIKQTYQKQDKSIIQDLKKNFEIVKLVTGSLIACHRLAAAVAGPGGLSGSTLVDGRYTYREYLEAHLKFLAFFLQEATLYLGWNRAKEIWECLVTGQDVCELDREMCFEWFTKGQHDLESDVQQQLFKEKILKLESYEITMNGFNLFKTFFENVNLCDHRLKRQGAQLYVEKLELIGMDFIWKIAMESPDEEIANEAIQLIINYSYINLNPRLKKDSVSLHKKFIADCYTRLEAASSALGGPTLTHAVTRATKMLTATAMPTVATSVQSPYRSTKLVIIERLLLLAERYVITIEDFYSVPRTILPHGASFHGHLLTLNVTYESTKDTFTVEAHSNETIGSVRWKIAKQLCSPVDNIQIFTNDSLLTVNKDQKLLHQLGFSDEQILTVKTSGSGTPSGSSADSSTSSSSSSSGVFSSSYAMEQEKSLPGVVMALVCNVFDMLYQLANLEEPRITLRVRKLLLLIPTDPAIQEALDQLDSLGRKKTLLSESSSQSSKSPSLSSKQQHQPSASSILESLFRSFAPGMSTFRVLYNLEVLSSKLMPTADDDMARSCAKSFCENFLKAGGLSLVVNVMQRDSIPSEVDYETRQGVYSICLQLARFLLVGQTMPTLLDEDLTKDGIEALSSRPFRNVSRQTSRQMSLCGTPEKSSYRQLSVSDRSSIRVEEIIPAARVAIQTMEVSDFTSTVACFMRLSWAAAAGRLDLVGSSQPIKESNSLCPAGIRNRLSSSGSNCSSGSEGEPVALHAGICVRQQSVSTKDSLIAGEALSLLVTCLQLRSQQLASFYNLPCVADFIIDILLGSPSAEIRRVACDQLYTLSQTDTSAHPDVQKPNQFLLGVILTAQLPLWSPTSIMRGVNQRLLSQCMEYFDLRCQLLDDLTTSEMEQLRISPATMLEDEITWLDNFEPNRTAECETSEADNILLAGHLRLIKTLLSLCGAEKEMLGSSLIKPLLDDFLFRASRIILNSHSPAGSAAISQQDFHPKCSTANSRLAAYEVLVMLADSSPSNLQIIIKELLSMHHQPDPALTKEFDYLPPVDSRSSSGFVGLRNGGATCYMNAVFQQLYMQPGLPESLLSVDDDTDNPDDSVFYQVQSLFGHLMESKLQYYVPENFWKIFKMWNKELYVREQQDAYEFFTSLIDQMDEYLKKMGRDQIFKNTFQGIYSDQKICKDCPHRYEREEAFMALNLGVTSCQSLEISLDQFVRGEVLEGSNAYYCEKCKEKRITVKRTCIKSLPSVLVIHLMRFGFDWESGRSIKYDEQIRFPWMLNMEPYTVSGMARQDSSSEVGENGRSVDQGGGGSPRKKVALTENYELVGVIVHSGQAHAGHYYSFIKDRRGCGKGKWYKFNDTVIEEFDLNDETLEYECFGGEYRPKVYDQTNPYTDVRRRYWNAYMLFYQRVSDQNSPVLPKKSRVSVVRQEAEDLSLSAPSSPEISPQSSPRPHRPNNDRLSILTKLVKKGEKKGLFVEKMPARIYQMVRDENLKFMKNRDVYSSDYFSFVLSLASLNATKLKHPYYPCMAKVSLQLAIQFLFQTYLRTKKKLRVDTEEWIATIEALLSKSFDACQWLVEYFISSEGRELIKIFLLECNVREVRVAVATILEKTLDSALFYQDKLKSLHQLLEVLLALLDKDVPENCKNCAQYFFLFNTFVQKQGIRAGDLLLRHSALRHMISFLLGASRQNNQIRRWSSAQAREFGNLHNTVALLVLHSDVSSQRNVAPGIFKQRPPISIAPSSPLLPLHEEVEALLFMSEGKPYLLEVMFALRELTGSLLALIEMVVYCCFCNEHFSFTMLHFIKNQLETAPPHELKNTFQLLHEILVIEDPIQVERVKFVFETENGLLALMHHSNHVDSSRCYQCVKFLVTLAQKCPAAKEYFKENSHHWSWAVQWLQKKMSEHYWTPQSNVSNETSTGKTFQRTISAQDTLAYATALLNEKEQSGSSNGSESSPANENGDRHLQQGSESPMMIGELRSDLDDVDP

As to `O=C(CCl)Nc1cc2c(cc1Cl)OCCCO2`, the “log2 ratio of Biotin-Ahx-Ub-VS probe labelling” value is 0.113 in experiment [1]; 0.133 in experiment [2]; 0.00346 in experiment [3]; -2.47 (active) in experiment [4]; -1.92 (active) in experiment [5].
